Laboratory results as given in PubChem BioAssay AID738 (SRMLSC, 2007).
Out of some 98,000 compounds screened, about 4,900 (5%) were called active. The sample holds actives, similar compounds and a random draw of the others, so the mix is not that of the screen. A number with no mark means an inactive call. Rule as the data show it: active = inhibition above about 30%; inactive = the rest.

Assay: yeast control strain growth suppression – counter-screen for post-Golgi transport modulator project, primary screen (AID 738)
Conditions: efflux-deficient yeast background strain, growth absorbance A615, 16 h; at 10 µM; active compounds read high

SMILES | inhibition
O=C(CNC(=O)c1ccccc1)NCC(=O)OCc1ccc(Cl)cc1 | 2.68%
COc1ccc(Nc2nc(-c3ccccc3)cs2)cc1 | 6.6%
COCCNS(=O)(=O)c1cc(Br)ccc1OC | 2.48%
O=C(Nc1cccc2ncccc12)C(Cl)(Cl)Cl | 8.77%
CC(C)=CC(=O)Nc1nnc(-c2ccc(F)cc2)s1 | -0.29%
COc1ccc(/C=C(\NC(=O)c2ccc(OC)c(OC)c2)C(=O)NCCc2c[nH]c3ccccc23)cc1 | 6.34%
c1ccc(C2CCC(N3CCC(N4CCCCC4)CC3)CC2)cc1 (stereo not drawn) | 1.52%
O=S(=O)(N1CCOCC1)N1CCN(c2ccccc2F)CC1 | -1.25%
Cc1nc2ccccc2c2oc(C(=O)NCCCN3CCC(C)CC3)cc12 | 38.5% (active)
Cc1cccc(CSc2nnc(NC(=O)CSc3nnc(C)s3)s2)c1 | 22.5%
Cc1ccc(-c2noc(CSc3nnnn3-c3ccccc3)n2)cc1 | 48.9% (active)
COc1cc(OC)c(C(=O)NC2CC(C)(C)NC(C)(C)C2)cc1OC | -5.38%
Cc1noc(C)c1S(=O)(=O)N(CC(=O)NCc1ccc(Cl)cc1)c1ccc2c(c1)OCO2 | 4.52%
Cc1ccc(S(=O)(=O)N(CC(=O)N2CCc3ccccc3C2)c2cccc(Cl)c2)cc1 | 53.7% (active)
CCOC(=O)CSc1nnc(-c2ccncc2)o1 | 2.24%
CN(C(=O)CSc1nc(C2CC2)nc2ccccc12)c1nc(-c2ccccc2)cs1 | 3.27%
Nc1c(-c2cccc(Cl)c2)cnn1-c1cccc([N+](=O)[O-])c1 | 4.05%
O=C(Cc1ccc(S(=O)(=O)N2CCOCC2)s1)NCCC(c1ccccc1)c1ccccc1 | 22.9%
O=C(Oc1ccccc1)Oc1ccc2c(c1)oc(=O)c1ccccc12 | 41% (active)
Cc1ccc(/C=N\n2c(-c3ccccc3)n[nH]c2=S)s1 | 6.75%
COC(=O)CNC(=O)c1ccccc1F | 4.83%
CC1CC(C)CN(C/C=C/c2ccccc2[N+](=O)[O-])C1 (stereo not drawn) | 7.64%
O=C(c1cc(-c2ccc(O)cc2)on1)N1CCCc2ccccc21 | 23.4%
O=C(NCc1cccnc1)c1ccc(CS(=O)(=O)c2ccc(Br)cc2)o1 | -2.42%
COc1ccc(C2CC(=O)Nc3sc(=N)c4c(N)c(C#N)c(N)nc4c32)cc1OC (stereo not drawn) | 24.2%

SMILES | inhibition
COc1ccccc1N1CCN(C(=O)c2cc3c(-c4ccc(Cl)cc4)nn(C)c3s2)CC1 | 16.3%
Cc1ccc(-c2ccnc3nc(Sc4ncc(C(F)(F)F)cc4Cl)nn23)cc1 | 36.2% (active)
CC(C)(C)c1cc2cccnc2n1Cc1ccccc1 | 7.46%
CCOC(=O)c1c(NC(=O)c2ccc(N3CCOCC3)c([N+](=O)[O-])c2)sc(C)c1C | 3.45%
O=C1CC(C(F)(F)C(F)(F)C(F)(F)C(F)(F)F)=Nc2ccccc2N1 | 16.7%
COC(=O)NC1(C(F)(F)F)NC(=O)N(C2CCCCC2)C1=O (stereo not drawn) | -7.51%
Cc1nnc(SCC(=O)N/N=C/c2cn(-c3ccccc3)nc2-c2ccc(F)cc2)n1-c1ccccc1 | 4.61%
COc1ccc(-c2nc(CS(=O)CC(=O)N3CCc4ccccc4C3)c(C)o2)cc1 (stereo not drawn) | 4.85%
O=C(NCc1ccc2c(c1)OCO2)C12CC3CC(CC(C3)C1)C2 | 9.12%
CCCCSc1[nH]c(=O)c(C(=O)OCC)cc1C#N | -5.6%
Cn1nc(C(F)(F)F)c(C(=O)Nc2cccc(C(F)(F)F)c2)c1SCc1ccc(Cl)cc1 | 9.33%
Clc1ccccc1SCc1nc2ccccc2[nH]1 | 9.02%
O=S(=O)(c1cccc2nonc12)N1CCN(c2cccc(Cl)c2)CC1 | -0.91%
O=C1CSC(c2ccccc2)N1c1nc(-c2ccc(Cl)cc2Cl)cs1 (stereo not drawn) | 5.96%
O=C(Nc1ccccc1)c1ccc2nsnc2c1 | 12.1%
Cc1ccc(-c2nn(C(C)(C)C)c3ncnc(N)c23)cc1 | 52.1% (active)
COc1ccc(NC(C)=O)cc1NC(=O)CN1CCN(C2c3ccccc3-c3ccccc32)CC1 | 89.2% (active)
O=C(N/N=C\c1ccc(-c2ccc(Cl)c(Cl)c2)o1)C(=O)N1CCCC1 | -8.31%
O=C1CCN(C(=O)Nc2ccccc2)N1 | 1.84%
Brc1ccc(/C=N/N2CCN(C3c4ccccc4-c4ccccc43)CC2)s1 | -3.33%
CCOc1cccc(SCc2noc(C(=O)NC(C)C)c2C(=O)O)c1 | -0.31%
CN(C)/C(CN1CCCCC1)=C1\N=C(c2ccccc2)OC1=O | 11.8%
Cc1nnc(NC(=O)Nc2ccc(Cl)c(Cl)c2)s1 | 3.53%
Cc1cccc(C(=O)Nc2ccc(C(=O)/C=C/c3cccs3)cc2)c1 | 3.4%
O=C(c1cccs1)N1CCCC(c2nc(-c3ccc(F)cc3)no2)C1 (stereo not drawn) | 43.9% (active)

SMILES | inhibition
CCOC(=O)c1nc(N)sc1C(=O)OCC | -8.73%
Cn1c(=O)n(C)c2cc(S(=O)(=O)N3CCCc4ccccc43)ccc21 | -3.51%
CC(=O)Nc1ccc(N2C(=O)C3C4CC(=O)C(c5ccccc54)C3C2=O)cc1 (stereo not drawn) | -8.39%
O=C(N/N=C/c1ccsc1)c1cc(O)cc(O)c1 | 1.53%
Cc1noc(C)c1CSCC(=O)Nc1nc2ccc(Oc3ccccc3)cc2s1 | 56.3% (active)
Cn1cccc1C(=O)NC(=O)COC(=O)Cc1coc2ccc3ccccc3c12 | 33% (active)
O=C(O)CCC(=O)NCc1ccc(C(=O)O)cc1 | 12.1%
CCCc1nc2ccccc2c(C(=O)OCC(=O)c2ccc3c(c2)NC(=O)CO3)c1CC | 2.23%
CCOc1ccc(-c2cn(S(=O)(=O)c3cccc4nsnc34)nc2N)cc1 | 53.9% (active)
Cn1cccc1C1(C(F)(F)F)NCCNC1=O (stereo not drawn) | 48.1% (active)
FC(F)(F)c1nc2ccccc2nc1N/N=C/c1ccc(Cl)cc1 | -2.3%
O=C(Nc1ccc(Oc2ccccc2)cc1)c1ccco1 | -0.32%
Cc1ccc(-n2c(C)cc(/C=C(\C#N)C(=O)NCC3CCCO3)c2C)cc1 (stereo not drawn) | 10.8%
CSc1nc2ccc(S(=O)(=O)N3CCc4ccccc43)cc2s1 | 52% (active)
CC(C)Oc1ccc(CCc2n[nH]c(=S)n2Cc2ccccc2)cc1 | -1.67%
COc1cccc(CNCCc2c[nH]c3ccccc23)c1OCc1ccccc1F | 15.9%
COC(=O)CN(C(=S)Nc1ccc(Cl)cc1)C1CC(=O)N(c2ccc(OC)cc2)C1=O (stereo not drawn) | 7.41%
N#C/C(=C1/CCCN1)c1ccccn1 | 3.25%
O=C(CSCc1ccccc1Cl)NNC(=O)c1ccccc1 | 3.42%
CCOC(=O)N1CCN(C(=O)C2CCN(c3ncnc4c3sc3cccc(F)c34)CC2)CC1 | 2.07%
Cc1ccc(C(=O)Nc2ccc3c(c2)OCO3)cc1S(=O)(=O)N1CCCCC1 | 16.4%
Cc1nc(-c2ccccc2)sc1-c1nc(-c2ccccc2)ncc1S(=O)(=O)c1ccccc1 | 12%
COC(=O)/C=C/C(=O)NCc1ccco1 | 4.81%
Cn1sc(NC(=O)c2ccccc2)nc1=O | 4.34%
COc1ccc(NC(=O)Nc2ccc3nc(C)c(C)nc3c2)cc1 | 8.79%

SMILES | inhibition
N=c1c2c(-c3ccccc3)c(-c3ccccc3)oc2ncn1Cc1ccco1 | 26.2%
CCOC(=O)C(=CNc1cccc(C)n1)C(=O)OCC | -2.27%
COCCn1nnnc1C(c1ccccc1Cl)N1CCN(c2ccccc2OC)CC1 (stereo not drawn) | 3.75%
O=C(CCCCn1c(=O)[nH]c2ccccc2c1=O)NCc1ccc2c(c1)OCO2 | 1%
CN(C)/C=C(\C#N)C(=O)c1cccnc1Oc1ccc(F)cc1F | 2.7%
Cc1ccc(-c2nnc(C)c(N3CC(C)OC(C)C3)n2)cc1 (stereo not drawn) | 20.1%
Cc1ccc2c(c1)-c1c(ssc1=S)C(C)(C)N2C(=O)CN1C(=O)c2ccccc2C1=O | 60.3% (active)
COc1ccc(NC(=O)COC(=O)Cn2c(C)nc3ccccc32)cc1OC | 1.03%
CC(C)C(c1nnnn1Cc1ccccc1)N1CCC(C(N)=O)CC1 (stereo not drawn) | -0.16%
Cc1cccc(-n2cnc(C(=O)Nc3cccnc3)c2)n1 | 31.6% (active)
O=C(Nc1ccccc1)c1nnsc1S(=O)(=O)c1ccc(Cl)cc1 | 97.8% (active)
Cc1ccccc1OC(=O)Cn1c(C(F)(F)F)nc2ccccc21 | 12.9%
CS(=O)(=O)N1CCN(c2ccc(C(=O)NC3C4CC5CC(C4)CC3C5)cc2[N+](=O)[O-])CC1 (stereo not drawn) | -2.2%
N#C/C(=C(/O)COc1cccc2ccccc12)c1nc2ccccc2[nH]1 | -2.22%
Cc1cc(/C=C2/SC(=O)N(CC(=O)OC(C)C)C2=O)c(C)n1C | -3.79%
O=c1cc(C(F)(F)F)[nH]c(=O)n1C1CCCCC1 | 23.5%
COc1cc(CNCc2cccs2)cc(Br)c1OC | -5.39%
CC1(C)Cc2ccccc2-c2nc(CN3CCOCC3)[nH]c(=O)c21 | 15.4%
O=C(CSc1nc(-c2ccco2)cc(C(F)(F)F)n1)N1CCc2ccccc2C1 | 30.3% (active)
O=c1c2ccccc2oc2nc(C3CCCCC3)n(Cc3ccco3)c(=O)c12 | 78.7% (active)
CCOc1ccc(C(O)Cn2c(=N)n(CCN3CCCCC3)c3ccccc32)cc1 (stereo not drawn) | 7.31%
Cc1ccc(C(=O)N2CCCC2)c(F)c1F | -0.75%
CCOC(=O)N1CCN(C(=O)c2cc3c(ccc4ccccc43)oc2=O)CC1 | 3.76%
